Only some compounds are listed: those with a hit (about 2.6% of all), similar ones and a draw of the others.
KKLEB cytotox – counter-screen for CF NF-kB inhibitors: cytotoxicity; KKLEB CF airway cells viability, ATPlite luminescence, overnight; active compounds read low; cells stimulated with P. aeruginosa culture filtrate; activity change (cytotoxicity), % at 5 µM; 360,000 tested, 0.36% active; AID 602141;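 active means corrected activity change at or below -50% at 5 µM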
CF NFkB inh – blocks PAF-induced NF-kB reporter in cystic fibrosis cells; AID 588850; KKLEB NF-kB-GFP reporter, GFP fluorescence overnight; 360,000 tested, 0.86% active; inhibition, % at 5 µM;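 active means at least 50% inhibition at 5 µM, scaled per plate between neutral and stimulator controls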;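 further: PAF is a Pseudomonas aeruginosa culture filtrate used as stimulus; plate controls were PAF-stimulated DMSO wells for no effect and unstimulated DMSO wells for full effect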
Shn3 inh set2 – Schnurri-3 reporter inhibition in Clone20 osteoblasts; Clone20 osteoblast Shn3 3'UTR firefly luciferase, 24 h; inhibition, % at 12.5 µM; 360,000 tested, 0.52% active;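 active means mean inhibition of at least 75% with every replicate also reaching 75%; inconclusive means mean inhibition at least 75% but some replicate below; inactive means mean inhibition below 75%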;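 further: 0% = median of neutral control wells and 100% = pilot-screen positive control compound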
HIF-2a inh – inhibitors of HIF-2a; inhibition, % at 18.8 µM; 360,000 tested, 0.72% active; 786-0 RCC cells HIF-2a reporter, luciferase luminescence, overnight;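 active means inhibition of the luminescence signal of 40% or more relative to plate controls, in a single-dose primary screen at 18.75 µM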
Peg3 prom inh – Peg3 promoter activity inhibition | HeLa PEG-Prom luciferase reporter, luminescence, overnight | inhibition, % at 20 µM | 360,000 tested, 1.7% active | AID 588405;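 active means inhibition of at least 50% at 20 µM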
* marks the source's active call; other numbers are inactive results; ? = inconclusive; ! = not active in a repeat.

SMILES	KKLEB cytotox	CF NFkB inh	Shn3 inh set2	HIF-2a inh	Peg3 prom inh
COc1cccc(Nc2nc(C(N)COCc3ccccc3)cs2)n1 (stereo not drawn)	-25	23	10	9	48
Cc1ccc(NC(=O)c2ccccc2NS(=O)(=O)c2ccc(F)cc2)cc1S(=O)(=O)N1CCCCC1	-26	48	71	11	52*
Oc1ccc2ccccc2c1N=Nc1ccccn1	3	-15	95*	-70	9
Cc1cccc(Oc2ccc(N)cc2)c1	5	6	-14	-59	-51
CCOC(=O)C1CCN(C(=O)C2(NC(=O)NC3CCCCC3)CCCCC2)CC1	4	5	-23	13	64*
O=C(N[C@@H](Cc1ccccc1)C(=O)CCl)OCc1ccccc1	-19	37	17	-11	70*
CCOC(=O)/C(C#N)=C/c1cccc(C)c1	-6	-6	1	11	73*
O=C1c2ccccc2C(=O)C1c1ccnc2ccccc12	-70*	-134	43	24	83*
Clc1ccc2nc(N3CCNCC3)nc(-c3ccccc3)c2c1	-29	26	2	16	101*
CN(C)CCNc1nc2sc3c(c2c(=O)n1CCc1ccccc1)CCCCC3	-19	15	-21	-84	108*
CCN(CC)C(=O)Cn1cc(S(=O)(=O)CC(=O)Nc2cc(OC)ccc2OC)c2ccccc21	-4	11	-3	5	7
COc1ccccc1N(CC1CO1)S(=O)(=O)c1ccc(C)cc1 (stereo not drawn)	-6	1	-15	6	2
CCOC(=O)NNC(=O)CCn1c2c(c3ccccc31)CCCC2	-2	62*	-6	24	10
COc1ccc([C@@]23Oc4cc(OC)cc(OC)c4[C@]2(O)[C@H](O)[C@H](C(=O)N(C)C)[C@H]3c2ccccc2)cc1	2	60*	91*	56*	97*
O=C(NC1CC2CCC1C2)C1CCN(S(=O)(=O)c2ccc(-c3nn[nH]n3)cc2)CC1 (stereo not drawn)	-11	-8	-2	11	-3
N#C/C(=C/c1ccc(N2CCOCC2)o1)c1ccc(Br)cc1	-4	-51	55	-127	-146
COc1cccc(CNC(=O)c2cc3c(C)nc4ccccc4c3o2)c1	0	-27	?	-15	8
Cc1sc2ncn(/N=C/c3ccco3)c(=O)c2c1C	-7	12	-27	-186	-152
CCc1c(C)c(C#N)c2nc3ccccc3n2c1NC	-9	12	4	1	29
COC(=O)c1ccc(/C=N/NC(=O)CC(=O)NCc2cccnc2)cc1	12	-11	15	13	2
COc1ccccc1N(Cc1ccccc1)S(=O)(=O)c1cccc(C(=O)O)c1	-1	13	12	19	5
O=C(CCN1C(=O)NC2(CCCC2)C1=O)Nc1ccc(Sc2ccc(Br)cc2)cc1	-10	-3	1	-10	18
CC[C@]12c3[nH]c4ccc(Cl)cc4c3CCN1C(=O)[C@@H](CC(=O)NCC13CC4CC(CC(C4)C1)C3)C[C@@H]2C(=O)N1CCN(C(=O)C2CC2)CC1	-2	13	66	-65	56*
C/C(=C\c1ccc(N)cc1)c1nc2ccccc2[nH]1	-8	-14	-94	-227	-306
Cc1ccc(-n2nc3c(=O)n(CCCC(=O)NCCc4ccccc4C)nc(C)c3c2C)cc1	-5	24	8	5	25
SMILES	KKLEB cytotox	CF NFkB inh	Shn3 inh set2	HIF-2a inh	Peg3 prom inh
CSc1ccc(NC(=O)NCCCN2CCC(Cc3ccccc3)CC2)cc1	-6	0	-49	7	66*
N#Cc1ccsc1NC(=O)COC(=O)c1cc2ccccc2cc1O	-17	16	-50	-195	-185
CC(C)c1ccc(NC(=O)Nc2nc(C(N)c3ccccc3)cs2)cc1 (stereo not drawn)	-43	12	93*	5	110*
COc1cc(N=c2ssnc2Cl)c(OC)cc1Cl	5	16	95*!	-7	-9
O=C(NN1CCOCC1)c1cn(-c2ccccc2)nc1-c1cccs1	6	0	-18	-27	-15
NCC12CC3CC(C1)CC(c1ccc(Cl)cc1)(C3)C2	-29	23	27	13	108*
O=C1/C(=C/c2ccccc2Cl)SC(=S)N1CCC(=O)N1CCCCC1CCO (stereo not drawn)	-5	-6	-48	20	55*
COc1cc(NC(=O)c2cccc3c(-c4cccnc4)coc23)cc(OC)c1OC	-14	10	?	-24	99*
CC(=O)[C@@]1(O)CCC2C3C=CC4=CC(=O)CC[C@]4(C)C3CC[C@@]21C (stereo partly drawn)	-5	8	-1	5	2
Cc1ccc(O)c(Nc2ncnc3ccc([N+](=O)[O-])cc23)c1	0	44	8	14	-4
Cn1nc(C(=O)Nc2cc(Cl)ccc2N2CCCC2)c2ccccc2c1=O	0	3	-7	-12	26
COc1cccc(C(=O)Nc2nnc(S(=O)(=O)N(C)Cc3ccccc3)s2)c1	0	20	0	7	55*
CC1C/C(=C\c2cccnc2)C(=O)/C(=C/c2cccnc2)C1 (stereo not drawn)	-96*	105*	71	93*	107*
Cc1cc(N2CCN(C)CC2)nc2ccc(NC(=S)N3CCN(c4ccc(F)cc4)CC3)cc12	-1	-4	4	19	66*
CCCc1ccc(-c2cc(C(=O)N3CCN(c4ccccn4)CC3)c3ccccc3n2)cc1	-76*	12	27	-122	-40
CC(C)Nc1nnc(SCC(=O)Nc2ccc3c(c2)C(=O)c2ccccc2C3=O)s1	-5	-48	12	-306	87*
CCc1nc2ccc(C(=O)NCc3cccs3)cn2c1N(CC)Cc1cccc(Br)c1	4	-12	0	7	57*
C=CCn1c(SCc2ccc(Cl)cc2)nc2cc(C(=O)N3CCC(C(N)=O)CC3)ccc2c1=O	14	-14	5	8	23
O=C(Cc1ccccc1)Nc1ncnc2c1C(c1ccccc1)c1c(ccc3ccccc13)O2 (stereo not drawn)	-13	18	25	21	53*
CN(C(=O)COc1ncnc2sccc12)c1ccccc1	-3	-10	8	3	6
Cc1cccc(Nc2ncnc(N)c2[N+](=O)[O-])n1	14	29	8	-2	-35
COc1ccc(C(C(=O)NC2CCCCC2)N(Cc2ccco2)C(=O)c2snc(C(N)=O)c2N)cc1 (stereo not drawn)	-14	8	8	12	58*
CCCN1C2CCCC1CC(NC(=O)c1ccc(C(C)(C)C)cc1)C2 (stereo not drawn)	-3	-4	-36	-32	-10

Assay outcomes: PubChem BioAssay, several laboratories
